Consider 15 molecules from PubChem BioAssay (NCATS).

Test [1] concerns the target Alpha-galactosidase A (Homo sapiens) (UniProt P06280). In words: Counterscreen for Glucocerebrosidase Inhibitors: qHTS Assay for Human alpha-Galactosidase at pH 4.5 (AID 992). Note: 0% is about no effect. In short, it runs like this:
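Concentration-response curves (0.7 nM to 77 uM final) were modeled with the Hill equation to give AC50. Reactions: 2 nM enzyme, 80 uM fluorogenic alpha-galactoside, pH 4.5 citric acid buffer, 20 min, room temperature.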

Test [2] deals with alpha-glucosidase (Oryza sativa, rice) (UniProt Q653V4). Briefly: Counterscreen for Glucocerebrosidase Inhibitors: qHTS Assay for Rice alpha-Glucosidase at pH 5.0 (AID 997).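 Note: 0% = full activity with enzyme and -100% = basal without enzyme.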 The gist of the method: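 Rice alpha-glucosidase (4 nM final) with 400 uM 4-methylumbelliferyl-alpha-D-glucopyranoside in citrate buffer pH 5.0, 20 min at room temperature, stopped at pH 10; fluorescence 365/440 nm, compounds 0.7 nM–77 uM, AC50 from Hill fits.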

Test [3] is described as follows: qHTS Assay for Lipid Storage Modulators (AID 1519; calls by dose curve; for activity change, negative = inhibition: % is set by controls: 0 for no effect and ±100 for the full control effect). As to conditions: Drosophila S3 cells, BODIPY lipid droplet/cell ratio, laser cytometry, cells loaded with oleic acid; for activity change, negative = inhibition: at 57.5 µM (top of the series). The gist of the method: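 Cells seeded at 5,000 per well were treated with compounds over a concentration series and loaded with oleic acid (400 uM, as added). Lipid droplet fluorescence (488 nm excitation, 500-530 nm channel) was read by laser-scanning cytometry and normalized to 20 uM Triacsin C.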
A general note: Quantitative high-throughput screening tests each substance at several concentrations.

Test [4] addresses DNA repair nuclease/redox regulator APEX1 (Homo sapiens) (UniProt P27695). In words: qHTS Validation Assay for Inhibitors of the Human Apurinic/apyrimidinic Endonuclease 1 (APE1) (AID 1705;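 note: TAMRA fluorescence gain over two minutes as APE1 cuts a quenched THF abasic duplex; % is set by controls: 0 for no effect and ±100 for the full control effect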). In short, it runs like this: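 Fluorogenic double-stranded THF abasic-site substrate (5'-TAMRA/3'-BHQ-2), 50 nM final. Enzyme preincubated with compound 15 min at room temperature, then substrate added. Kinetic fluorescence (ex 525/em 598 nm) read three times at 60 s intervals; activity taken as third-minus-first read difference.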

Test [5] in a line: Counterscreen for APE1 Inhibitors: Fluorescent Dye Displacement Validation Assay (AID 1707).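 Note: plate controls were ThO with dsDNA and no compound for no effect and ThO without dsDNA for full effect.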 The gist of the method: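 Assay buffer: Tris-HCl pH7.5 with 50mM NaCl, 2 mM MgCl2, 0.01% Tween-20. Dye 250 nM, duplex 50 nM final. Readout: decrease in ThO endpoint fluorescence, 480 nm excitation, 540 nm emission.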
Test [6] can be described thus: qHTS for differential inhibitors of proliferation of Plasmodium falciparum line 7G8 (AID 1815).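 For activity change, negative = inhibition: plate controls were vehicle wells for no effect and reference inhibitor wells for full effect.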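 Note: parasite growth measured after three days of incubation.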 Note: potency is the fitted concentration of half-maximal effect.
Test [7] can be described thus: qHTS for differential inhibitors of proliferation of Plasmodium falciparum line GB4 (AID 1816).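 For activity change, negative = inhibition: 0% = vehicle DMSO and -100% = reference inhibitor.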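 Note: parasite growth measured after 72 h incubation.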 Note: potency is the fitted concentration of half-maximal effect. The conditions noted are these: Potency: Plasmodium falciparum GB4 proliferation inhibition.
The nature of test [8]: qHTS for differential inhibitors of proliferation of Plasmodium falciparum line 3D7 (AID 1876). Note: potency is the fitted concentration of half-maximal effect.
Test [9] deals with Endonuclease 4 (Escherichia coli (strain K12)) (UniProt P0A6C1). Briefly: Counterscreen for APE1 Inhibitors: qHTS Validation Assay for Inhibitors of Endonuclease IV (AID 1708). Note: % is set by controls: 0 for no effect and ±100 for the full control effect. In short, it runs like this: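 Concentration-response counterscreen run identically to the APE1 assay: 15 min room-temperature preincubation of 2 nM enzyme with compound, reaction started with 50 nM quenched abasic DNA, progress taken from kinetic fluorescence.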

Test [10] in a line: Validation of Assay for Modulators of Lamin A Splicing (AID 1459; active = well fitted curve in the direction sought with a large enough effect in the signal ratio; the % refers to the signal ratio;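 note: cells exposed to compound for two days before reading; 0% is about no effect; ratio rise marks activators and ratio drop marks inhibitors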). The gist of the method:
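S3 HeLa stably expressing lamin A-EGFP splicing minigene and DsRed2, 600 cells/well in Opti-MEM with 2% FBS, treated 48 h at 37C; laser-scanning cytometry gives GFP/RFP total intensity ratio; ancitabine positive control, 0.5% DMSO vehicle.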

Setting [11] is: measured here: cell count channel max response.
[12] abbreviates: measured here: lipid channel max response.

Structures are written as SMILES. “And” between values parts separate entries of the source, which are not always exact repeats. Equal values may be shown once. Results filed as inconclusive are left out. The source made the active and inactive calls. Unless noted, calls come from the whole dose curve; as a rule, active = well fitted curve in the direction sought with a large enough effect; inconclusive = small, poorly fitted or top-dose-only effect, or another doubt; inactive = no such curve, though single readings can be large; an effect the other way counts as inactive or inconclusive.

Alpha-galactosidase A (Homo sapiens), sequence (P06280 whole entry, looked up): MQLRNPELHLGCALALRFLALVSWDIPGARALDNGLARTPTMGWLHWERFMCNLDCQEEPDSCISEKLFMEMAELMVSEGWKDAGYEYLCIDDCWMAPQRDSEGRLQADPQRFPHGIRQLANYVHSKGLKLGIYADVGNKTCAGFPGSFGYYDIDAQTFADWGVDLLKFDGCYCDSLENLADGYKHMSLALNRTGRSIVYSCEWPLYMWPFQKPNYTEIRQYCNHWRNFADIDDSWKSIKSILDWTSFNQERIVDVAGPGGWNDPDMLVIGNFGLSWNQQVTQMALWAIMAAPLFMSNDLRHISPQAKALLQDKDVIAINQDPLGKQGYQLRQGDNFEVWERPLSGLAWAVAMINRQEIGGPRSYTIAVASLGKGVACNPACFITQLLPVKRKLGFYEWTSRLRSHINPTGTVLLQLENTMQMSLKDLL
DNA repair nuclease/redox regulator APEX1 (Homo sapiens), sequence (P27695 whole entry, looked up): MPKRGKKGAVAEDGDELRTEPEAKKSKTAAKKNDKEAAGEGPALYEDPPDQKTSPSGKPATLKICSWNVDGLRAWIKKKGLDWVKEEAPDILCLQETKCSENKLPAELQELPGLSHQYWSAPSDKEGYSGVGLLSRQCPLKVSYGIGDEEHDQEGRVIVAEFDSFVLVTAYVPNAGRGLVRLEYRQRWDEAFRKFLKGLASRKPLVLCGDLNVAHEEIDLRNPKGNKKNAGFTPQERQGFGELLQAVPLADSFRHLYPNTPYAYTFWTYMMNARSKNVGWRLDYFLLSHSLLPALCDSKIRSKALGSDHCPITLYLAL

For `CCCc1c(OCCCOc2ccc(OCC(=O)O)cc2)ccc(C(C)=O)c1O`, the molecule was classed as inactive in test [1] and in test [2]. For the same molecule, the activity change, negative = inhibition in [3] is 1% (inactive). In addition, the max response in test [3] (setting [11]) came out at 51.1%; in [3] (setting [12]) it was 51.4%. Besides, the Potency entry in [4], in [5], in test [6], in test [7] and in test [8] was “inactive” in each case.

For the molecule `Nc1ccc2c3c(cccc13)C(=O)NC2=O`, the outcome in test [1] and in test [2] was inactive. Besides, in test [3], the activity change, negative = inhibition is 0.251% (inactive). The max response in test [3] (setting [11]) is -11.6%; in [3] (setting [12]), -11.3%. For the same molecule, in [9], the Potency result was “inactive”.

For the molecule `CCCn1c(=O)c2[nH]c(C3CCCC3)nc2n(CCC)c1=O`, the result in test [1] and in test [2] was inactive. In addition, in [3], the activity change, negative = inhibition is 7.3% (inactive). The max response in test [3] (setting [11]) was determined as 9.56%; in test [3] (setting [12]), 17.6%. Moreover, the Potency result in test [5] and in test [9] was “inactive” throughout.

Regarding `N[C@H](C(=O)O)c1cc(O)cc(O)c1`, the result in test [1] and in test [2] was inactive. Moreover, the activity change, negative = inhibition in [3] is 10.3% (inactive) and 1.43% (inactive) and 0.261% (inactive). Besides, the max response in test [3] (setting [11]) was 7.08% and 3.62% and -19%; in test [3] (setting [12]), 19.7% and 15.4% and -15.9%. The Potency result in test [4], in [5], in [9], in [6], in test [7] and in [8] was “inactive” throughout.

Regarding `CCCCOc1cc(CC2CNC(=O)N2)ccc1OC` (configuration not stated), the activity change, negative = inhibition in test [3] was 7.3% (inactive). The max response in test [3] (setting [11]) turned out to be 28.9%; in test [3] (setting [12]), 40.3%. Moreover, the Potency result in test [4], in test [5], in test [9] and in [8] was “inactive” each time.

`NC1(C(=O)O)CC1`: the molecule was called inactive in [1] and in [2]. The activity change, negative = inhibition in test [3] is 3.79% (inactive). Also, the max response in test [3] (setting [11]) turned out to be 18.9%; in [3] (setting [12]) it was 25.1%. The Potency result in test [4] and in test [5] was “inactive” throughout. In test [8], the Potency was 11.2 µM (active).

As to `C[N+](C)(C)CC=O`, the molecule was classed as inactive in test [1] and in test [2]. In addition, in [3], the activity change, negative = inhibition was -0.649% (inactive). The max response amounted to 50.2% in test [3] (setting [11]) and 40.1% in [3] (setting [12]). Further, the Potency result in test [4], in test [5], in test [9], in test [6], in test [7] and in test [8] was “inactive” throughout.

On to `COc1ccc2c(c1)c(CC(=O)O)c(C)n2Cc1ccc(Cl)cc1`, for which the molecule was called inactive in test [1] and in test [2]. Moreover, the activity change, negative = inhibition in test [3] was -1.87% (inactive). In addition, the max response in [3] (setting [11]) was -35.2%; in [3] (setting [12]), -34.3%. The Potency result in test [4], in test [5] and in test [9] was “inactive” each time. In addition, the Potency in test [6] was 14.1 µM (active); in [7] it was 10 µM (active); in [8], 11.2 µM (active).

`N#C/C(=C\c1ccc(O)c(O)c1)C(=O)NCCCNC(=O)/C(C#N)=C/c1ccc(O)c(O)c1`: the molecule was called inactive in [1], in [2] and in [10].

For the molecule `O=C(O)Cc1c[nH]c2ccc(O)cc12`, the outcome in test [1] and in [2] was inactive. Further, the activity change, negative = inhibition in test [3] was 1.1% (inactive). Moreover, the results for the max response in test [3] (setting [11]) and in [3] (setting [12]) were -19.7% and -16.3%, respectively. Besides, the Potency entry in test [4], in test [5], in test [6] and in test [7] was “inactive” throughout.

With `O=c1cc(-c2ccccc2)[nH]c2nc(Cl)ccc12`, the molecule was classed as inactive in test [1] and in test [2]. The activity change, negative = inhibition in [3] is 0.241% (inactive). Moreover, the max response in [3] (setting [11]) was found to be 61.8%; in test [3] (setting [12]), 65%. In addition, the Potency entry in [4], in [5] and in test [9] was “inactive” in each case. Besides, the Potency in test [6] is 10 µM (active); in test [7], 14.1 µM (active).

As for `C/C(=C\c1ccc(C(=O)O)cc1)c1ccc2c(c1)C(C)(C)CCC2(C)C`, the molecule was called inactive in [1] and in test [2]. Further, the activity change, negative = inhibition in test [3] was -4.87% (inactive) and -0.58% (inactive). For the same molecule, the max response in [3] (setting [11]) was -0.191% and 31.2%; in test [3] (setting [12]) it was -3.14% and 29.9%. Moreover, the Potency result in test [4], in test [5] and in [7] was “inactive” in each case.

For the molecule `Clc1nccc2c1ccc1ccccc12`, the molecule was called inactive in test [1] and in [2]. Also, the activity change, negative = inhibition in test [3] is -1.52% (inactive). In addition, the max response is -15.2% in test [3] (setting [11]) and -17.8% in test [3] (setting [12]). Also, the Potency entry in [5], in test [6], in [7] and in test [8] was “inactive” each time.

As to `CC(C)(CO)Cc1cc(C(C)(C)C)c(O)c(C(C)(C)C)c1`, the outcome in test [1] and in test [2] was inactive. The activity change, negative = inhibition in test [3] was -0.753% (inactive). Besides, the max response in test [3] (setting [11]) is -30.7%; in [3] (setting [12]), -34%. The Potency result in [4] and in [5] was “inactive” throughout. Moreover, in test [8], the Potency was 3.98 µM (active).

On to `CCCCOC(=O)NS(=O)(=O)c1sc(CC(C)C)cc1-c1ccc(Cn2c(CC)nc3c(C)cc(C)nc32)cc1`, for which the outcome in test [1] and in [2] was inactive. Further, the activity change, negative = inhibition in [3] was -0.147% (inactive). Besides, the max response was determined as 28.5% in test [3] (setting [11]) and 27.6% in [3] (setting [12]). Moreover, the Potency entry in test [5] was “inactive”. The Potency in test [6] was 7.08 µM (active); in [7] it was 8.91 µM (active); in [8], 11.2 µM (active).
